DT40 TDP1 CPT: growth inhibition of DT40 Tdp1-/-;hTDP1 cells with camptothecin (screen for TDP1 inhibitors). Potency, µM (series often up to 46.2 µM), hits mostly inhibitors. chicken DT40 Tdp1-/-;hTDP1 cells + 20 nM CPT, ATP luminescence, 48 h. actives 12% (n = 420,000); also: nearly all actives have a fitted effect of over 55% in size
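Cell growth measured by CellTiter-Glo luminescence after a minimum 48 h, 37 C compound exposure with 20 nM CPT in Tdp1-knockout DT40 cells stably expressing hTDP1, seeded 400/well; qHTS titration format.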
DT40 TDP1 no CPT: qHTS for Inhibitors of human tyrosyl-DNA phosphodiesterase 1 (TDP1): qHTS in cells in absence of CPT; DT40 Tdp1-/- hTDP1 cells, no CPT, ATP luminescence, 48 h; Potency, µM (titrated, usually from 46.2 µM), actives largely listed as inhibitors; actives 15% (n = 420,000); also: nearly all actives have a fitted effect of over 55% in size
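Growth of hTDP1-complemented DT40 Tdp1-knockout cells is measured by ATP luminescence after at least 48 hr compound exposure at 37 °C, with DMSO substituting for the 20 nM CPT used in the parallel screen.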
HT1080 IDH1KD tx: HT-1080 IDH1 knockdown cell toxicity (counter line). Potency, µM (highest dose often 46.1 µM), most hits filed as cytotoxic. actives 2% (n = 360,000). HT-1080 IDH1 knockdown viability, ATP luminescence, 48 h. AID 686971
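Viability of IDH1-knockdown HT-1080 fibrosarcoma cells was assessed by CellTiter-Glo after 48 h at 37 °C with titrated compound; concentration-effect curves were classified by fit quality and response size.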
HT1080-NT tox: kills 2HG-producing HT-1080-NT fibrosarcoma cells; HT-1080-NT fibrosarcoma viability, CellTiter-Glo ATP luminescence, 48 h; Potency, µM (titrated, usually from 46.1 µM), most hits filed as cytotoxic; actives 1.6% (n = 360,000);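 also: NT is the 2HG producing partner of a matched IDH1 knockdown line; nearly all actives have a fitted effect of over 55% in size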
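HT-1080-NT; 750 cells/well; 5% FBS RPMI; 48 h compound, 37 degrees C; CellTiter-Glo luminescence; curve fitting and curve-class assignment.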
IL-1B inflam inh: blocks inflammasome-driven IL-1 beta release; THP-1 LPS/ATP IL-1B secretion, AlphaLISA, 16 h; stronger effect = lower value; activity change, % at 57.5 µM; actives 4.7% (n = 360,000); AID 743279; in the data active = activity change below about -50%; inconclusive = mostly about -30% to -49%
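THP-1 cells pretreated 1 hr with compounds (up to 57.5 uM final), then stimulated with LPS (250 ng/mL final) plus ATP (1.25 mM final); secreted IL-1B measured by AlphaLISA after 16 hr, decreased signal indicating inhibition.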
A number is an active result; [ ] = dose if it differs, or a comment. An excerpt weighted towards active compounds, which were near 19% of everything screened. Unless noted, calls follow the shape of the dose curve; as a rule, active = well fitted curve in the direction sought with a large enough effect; inconclusive = small, poorly fitted or top-dose-only effect, or another doubt; inactive = no such curve, though single readings can be large; an effect the other way counts as inactive or inconclusive.

How did O=C(NCc1ccco1)C1(c2ccccc2)CCCC1 do in these assays?
DT40 TDP1 CPT: 10µM; DT40 TDP1 no CPT: 7.1µM; HT1080 IDH1KD tx: inactive; HT1080-NT tox: inactive; IL-1B inflam inh: inactive

What do the screens show for `COc1ccc(S(=O)(=O)NCc2nc(N3CCCC3)c3cccc(C)c3n2)cc1OC`?
DT40 TDP1 CPT: inactive[9.04 µM]; DT40 TDP1 no CPT: inactive

How did CN1OC[C@@H]2CN(C(=O)C(C)(C)C)[C@H](c3ccc(-c4cc5ccccc5o4)cc3)C[C@@H]21 do in these assays?
DT40 TDP1 CPT: inconclusive; DT40 TDP1 no CPT: 21µM; HT1080 IDH1KD tx: inactive; HT1080-NT tox: inactive; IL-1B inflam inh: inactive

How did CCOc1ccc(N2CC(NC(=O)c3ccc(S(=O)(=O)N4CCCC4)cc3)CC2=O)cc1 (configuration not stated) do in these assays?
DT40 TDP1 CPT: inactive; DT40 TDP1 no CPT: inactive

Results for CCOc1nc(-c2ccccc2O)nc2ccccc12 ?
DT40 TDP1 CPT: inactive; DT40 TDP1 no CPT: inactive; HT1080 IDH1KD tx: inactive; HT1080-NT tox: inactive; IL-1B inflam inh: inactive

Results for O=C(CSc1ccccc1)NN1C(=O)c2ccccc2C1=O ?
DT40 TDP1 CPT: inactive; DT40 TDP1 no CPT: inactive; HT1080 IDH1KD tx: inactive; HT1080-NT tox: inactive; IL-1B inflam inh: inactive

What do the screens show for `COc1ccc(CCNC(=O)N[C@@H](Cc2ccccc2)C(=O)O)cc1`?
DT40 TDP1 CPT: inactive; DT40 TDP1 no CPT: inactive; HT1080 IDH1KD tx: inactive; HT1080-NT tox: inactive; IL-1B inflam inh: inactive

How did COc1ccc(-c2cnc3c(NC(C)=O)cc(-c4ccsc4)cn23)cc1OC do in these assays?
DT40 TDP1 CPT: 16.4µM; DT40 TDP1 no CPT: 20.6µM; HT1080 IDH1KD tx: inactive; HT1080-NT tox: inactive; IL-1B inflam inh: inconclusive

How did CC1CC(C)CN(S(=O)(=O)c2ccccc2[N+](=O)[O-])C1 (configuration not stated) do in these assays?
DT40 TDP1 CPT: 13µM; DT40 TDP1 no CPT: 13µM; HT1080 IDH1KD tx: inactive; HT1080-NT tox: inactive; IL-1B inflam inh: inactive

Results for Fc1cccc(CN2CCCCCCC2)c1 ?
DT40 TDP1 CPT: inactive; DT40 TDP1 no CPT: inactive; HT1080 IDH1KD tx: inconclusive; HT1080-NT tox: inactive; IL-1B inflam inh: inactive

Results for N#Cc1c2n(c3c(N)ncnc13)CCCCC2 ?
DT40 TDP1 CPT: inactive; DT40 TDP1 no CPT: inactive; HT1080 IDH1KD tx: inactive; HT1080-NT tox: inactive; IL-1B inflam inh: inactive

Results for COc1ccc(C2=CSC3=NCCN23)cc1Cl ?
DT40 TDP1 CPT: inactive; DT40 TDP1 no CPT: inconclusive; HT1080 IDH1KD tx: inactive; HT1080-NT tox: inactive; IL-1B inflam inh: inconclusive

What do the screens show for `O=C(CNS(=O)(=O)c1ccccc1)OCC(=O)c1ccc([N+](=O)[O-])cc1`?
DT40 TDP1 CPT: 21µM; DT40 TDP1 no CPT: inconclusive; HT1080 IDH1KD tx: inactive; HT1080-NT tox: inactive; IL-1B inflam inh: inactive

How did CCc1ccc(NC(=O)COC(=O)c2ccccc2OCC(=O)N(C)C)cc1 do in these assays?
DT40 TDP1 CPT: inactive; DT40 TDP1 no CPT: inactive

Results for COc1cc2c(cc1OC)C(C)N(C(=S)Nc1ccccc1)CC2 (configuration not stated) ?
DT40 TDP1 CPT: inactive; DT40 TDP1 no CPT: inconclusive; HT1080 IDH1KD tx: inactive; HT1080-NT tox: inactive; IL-1B inflam inh: inactive

Results for O=C(NCc1ccc(F)cc1)c1cc(S(=O)(=O)N2CCCCC2)ccc1Cl ?
DT40 TDP1 CPT: inactive; DT40 TDP1 no CPT: inactive; HT1080 IDH1KD tx: inactive; HT1080-NT tox: inactive; IL-1B inflam inh: inactive

How did O=C(Nc1ccc2c(c1)OCO2)N1CCC(CO)(CC2CCCCO2)CC1 (configuration not stated) do in these assays?
DT40 TDP1 CPT: inactive; DT40 TDP1 no CPT: inactive; HT1080 IDH1KD tx: inactive; HT1080-NT tox: inactive; IL-1B inflam inh: inactive

How did C=Cn1cc[n+](CC(=O)c2ccc(-c3ccccc3)cc2)c1 do in these assays?
DT40 TDP1 CPT: 3.3µM; DT40 TDP1 no CPT: 2.3µM; HT1080 IDH1KD tx: inactive; HT1080-NT tox: inactive; IL-1B inflam inh: inconclusive

Results for Cc1ccc(S(=O)(=O)N2CCC(=O)N([C@H](COCc3cccc(C)c3)C(C)C)CC2)cc1 ?
DT40 TDP1 CPT: inconclusive; DT40 TDP1 no CPT: inconclusive; HT1080 IDH1KD tx: inactive; HT1080-NT tox: inactive; IL-1B inflam inh: inactive

Results for COc1ccc(CCSc2n[nH]c(C(C)C)n2)cc1 ?
DT40 TDP1 CPT: inactive; DT40 TDP1 no CPT: inactive

How did CCNC(=O)CCS(=O)(=O)c1ccc2ccccc2c1 do in these assays?
DT40 TDP1 CPT: inactive; DT40 TDP1 no CPT: inactive; HT1080 IDH1KD tx: inactive; HT1080-NT tox: inactive; IL-1B inflam inh: inactive

What do the screens show for `S=C(NN=C(C1CC1)C1CC1)Nc1ccccc1`?
DT40 TDP1 CPT: 21µM; DT40 TDP1 no CPT: inconclusive; HT1080 IDH1KD tx: inactive; HT1080-NT tox: inactive; IL-1B inflam inh: inactive

What do the screens show for `CCOC(=O)C1=C[C@@H](CC)N(S(=O)(=O)c2ccc(C)cc2)[C@H]1c1cccc(Cl)c1`?
DT40 TDP1 CPT: inconclusive; DT40 TDP1 no CPT: 21µM; HT1080 IDH1KD tx: inconclusive; HT1080-NT tox: inactive; IL-1B inflam inh: inactive

What do the screens show for `CN(C)c1ccc(/C=C/c2nc3ccccc3c(=O)n2-c2ccc(C(=O)O)cc2)cc1`?
DT40 TDP1 CPT: inactive; DT40 TDP1 no CPT: inconclusive; HT1080 IDH1KD tx: inactive; HT1080-NT tox: inactive; IL-1B inflam inh: inactive

How did O=C(CN1CCN(S(=O)(=O)N2CCCCC2)CC1)Nc1ccc(Cl)c(Cl)c1 do in these assays?
DT40 TDP1 CPT: inconclusive; DT40 TDP1 no CPT: 23µM; HT1080 IDH1KD tx: inconclusive; HT1080-NT tox: inactive; IL-1B inflam inh: -77

Results for Cc1ccsc1C1Nc2ccc3ncccc3c2C2=C1C(=O)CC(C)(C)C2 (configuration not stated) ?
DT40 TDP1 CPT: 13µM; DT40 TDP1 no CPT: inconclusive; HT1080 IDH1KD tx: inconclusive; HT1080-NT tox: 10µM; IL-1B inflam inh: inactive

How did COC(=O)N1[C@H](C)C=C[C@]1(Cc1ccccc1)C(=O)O do in these assays?
DT40 TDP1 CPT: inactive; DT40 TDP1 no CPT: inactive; HT1080 IDH1KD tx: inactive; HT1080-NT tox: inactive; IL-1B inflam inh: inactive

How did CCn1c(COc2ccc(C)cc2)nc2ccccc21 do in these assays?
DT40 TDP1 CPT: inconclusive; DT40 TDP1 no CPT: inconclusive; HT1080 IDH1KD tx: inactive; HT1080-NT tox: inactive; IL-1B inflam inh: -75.8
